From PubChem BioAssay
Results filed as inconclusive are left out. Activity calls are given as the source filed them.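 The calls were made as follows, unless noted: active = normalized viability below 100% at a tested concentration; inactive = the rest.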

Columns and labels:
[1] = growth inhibition of DIPG glioma cells, dose response, cell-based, SU-DIPG-XVII, MIPE5.0, CellTiter-Glo, qHTS (AID 1347060; cut-off not given, nearly all actives have AC50 up to about 26 µM;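 as to AC50: cells exposed to compound for 48 hours before viability readout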); settings: SU-DIPG-XVII viability, CellTiter-Glo ATP luminescence
[2] = viability loss in pontine glioma line – cell-based, SU-DIPG-XXV, MIPE5.0, CellTiter-Glo, qHTS, dose response (AID 1347065; cut-off not given, nearly all actives have AC50 up to about 26 µM;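 also: cells exposed to compound for 48 hours before ATP readout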); settings: CellTiter-Glo ATP luminescence
[3] = JHH-DIPG-1 glioma cell viability, MIPE5.0 library, CellTiter-Glo luminescence, qHTS (AID 1347067; cut-off not given, nearly all actives have AC50 up to about 26 µM;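 also: cells exposed to compound for 48 hours before readout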); settings: JHH-DIPG-1 glioma viability, CellTiter-Glo ATP luminescence
[4] = SU-DIPG-XXV glioma cell viability, MIPE5.0 library, qHTS (AID 1347068; cut-off not given, nearly all actives have IC50 up to about 30 µM;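 as to IC50: cells exposed to compound for 48 hours before viability readout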)
[5] = sensitizers of A549 cells to miR-34 induction, primary screen, imaging, A549 dox-inducible miR-34, nuclei and caspase counts (AID 1347080;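 active = compounds whose cell count with miR-34 switched on is under 0.7 times the count with it off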); settings: A549 miR-34 inducible, Hoechst nuclei count, 48 h
[6] = survival rescue of mitochondrial mutant cells in low glucose, primary screen, MELAS cybrids, Rieske KO mouse fibroblasts, CellTiter-Glo (AID 1508586;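 active = mean z-score across replicates of 1.96 or higher in either the MELAS or the Rieske mutant cell line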;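 also: z relative to plate mean and SD of compound and empty wells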)
[7] = ovarian cancer cell viability with rucaparib, profiling panel, oncology-focused library, rucaparib conditional (AID 1508598); settings: patient-derived ovarian cancer cells, CellTiter-Glo viability, 144 h, stronger effect = lower value
[8] = liver-stage malaria parasite growth inhibition, primary screen, cell-based, HepG2, luciferase luminescence, HepG2 viability (AID 624349; in the data active = parasite load remaining mostly below about 12%, no sharp cut-off; inactive = mostly above about 10%;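 also: 100% = mean of DMSO negative control wells on the same plate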); settings: P. berghei liver stage in HepG2, luciferase luminescence, concentration not given here; parasite load remaining: stronger effect = lower value; viability: measured here: HepG2 viability without parasites
[9] = modifiers of HSF1 nuclear foci, imaging, Selleck Cancer Library (AID 1347162; in the data active = plate-normalised HSF1 focus index below about 0.46); settings: human cells, at 10 µM; SSMD: measured here: HSF1 foci SSMD mean; cell count: measured here: cell number; plate-normalised HSF1 focus index: stronger effect = lower value
[10] = stronger effect = lower value, cell number ratio, induced over uninduced
[11] = measured here: relative caspase fold change +Dox/-Dox
[12] = measured here: total cells with miR-34 induction, stronger effect = lower value
[13] = measured here: total cells without miR-34 induction
[14] = MELAS cybrid survival, CellTiter-Glo 48 h, stronger effect = higher value
[15] = Rieske KO mouse fibroblast survival, CellTiter-Glo 72 h
[16] = at 0.000305 µM, OCI-C5x cells, with rucaparib 10 µM, 100% = cells with rucaparib alone
[17] = at 0.000305 µM, OCI-C5x cells, without rucaparib
[18] = at 0.000305 µM, OCI-P5x cells, with rucaparib 20 µM, 100% = cells with rucaparib alone
[19] = at 0.000305 µM, OCI-P5x cells, without rucaparib
[20] = at 0.00122 µM, OCI-C5x cells, with rucaparib 10 µM, 100% = cells with rucaparib alone
[21] = at 0.00122 µM, OCI-C5x cells, without rucaparib
[22] = at 0.00122 µM, OCI-P5x cells, with rucaparib 20 µM, 100% = cells with rucaparib alone
[23] = at 0.00122 µM, OCI-P5x cells, without rucaparib
[24] = at 0.00488 µM, OCI-C5x cells, with rucaparib 10 µM, 100% = cells with rucaparib alone
[25] = at 0.00488 µM, OCI-C5x cells, without rucaparib
[26] = at 0.00488 µM, OCI-P5x cells, with rucaparib 20 µM, 100% = cells with rucaparib alone
[27] = at 0.00488 µM, OCI-P5x cells, without rucaparib
[28] = at 0.0195 µM, OCI-C5x cells, with rucaparib 10 µM, 100% = cells with rucaparib alone
[29] = at 0.0195 µM, OCI-C5x cells, without rucaparib
[30] = at 0.0195 µM, OCI-P5x cells, with rucaparib 20 µM, 100% = cells with rucaparib alone
[31] = at 0.0195 µM, OCI-P5x cells, without rucaparib
[32] = at 0.0781 µM, OCI-C5x cells, with rucaparib 10 µM, 100% = cells with rucaparib alone
[33] = at 0.0781 µM, OCI-C5x cells, without rucaparib
[34] = at 0.0781 µM, OCI-P5x cells, with rucaparib 20 µM, 100% = cells with rucaparib alone
[35] = at 0.0781 µM, OCI-P5x cells, without rucaparib
[36] = at 0.313 µM, OCI-C5x cells, with rucaparib 10 µM, 100% = cells with rucaparib alone
[37] = at 0.313 µM, OCI-C5x cells, without rucaparib
[38] = at 0.313 µM, OCI-P5x cells, with rucaparib 20 µM, 100% = cells with rucaparib alone
[39] = at 0.313 µM, OCI-P5x cells, without rucaparib
[40] = at 1.25 µM, OCI-C5x cells, with rucaparib 10 µM, 100% = cells with rucaparib alone
[41] = at 1.25 µM, OCI-C5x cells, without rucaparib
[42] = at 1.25 µM, OCI-P5x cells, with rucaparib 20 µM, 100% = cells with rucaparib alone
[43] = at 1.25 µM, OCI-P5x cells, without rucaparib
[44] = at 5 µM, OCI-C5x cells, with rucaparib 10 µM, 100% = cells with rucaparib alone
[45] = at 5 µM, OCI-C5x cells, without rucaparib
[46] = at 5 µM, OCI-P5x cells, with rucaparib 20 µM, 100% = cells with rucaparib alone
[47] = at 5 µM, OCI-P5x cells, without rucaparib

Cc1cnc(-c2ccccc2C(C)C)nc1NCc1ccc(-n2ccnn2)cc1
active: viability [7, 22] 95.9% | viability [7, 26] 98.5% | viability [7, 31] 97.4% | viability [7, 35] 97.6% | viability [7, 38] 96.4% | viability [7, 43] 96.9% | viability [7, 46] 94.5% | viability [7, 47] 97.8%
inactive: outcome [1] | outcome [2] | outcome [3] | outcome [4] | fold change [5, 10] 0.905 | z-score [6, 14] -0.372 | viability [7, 16] 118% | viability [7, 17] 116% | viability [7, 18] 101% | viability [7, 19] 100% | viability [7, 20] 132% | viability [7, 21] 118% | viability [7, 23] 102% | viability [7, 24] 132% | viability [7, 25] 120% | viability [7, 27] 102% | viability [7, 28] 123% | viability [7, 29] 110% | viability [7, 30] 103% | viability [7, 32] 123% | viability [7, 33] 118% | viability [7, 34] 100% | viability [7, 36] 126% | viability [7, 37] 126% | viability [7, 39] 101% | viability [7, 40] 127% | viability [7, 41] 119% | viability [7, 42] 104% | viability [7, 44] 129% | viability [7, 45] 130%
7550: cell count [5, 12]
0.465: fold change [5, 11]
0.422: z-score [6, 15]
8340: cell count [5, 13]

COc1cc2ncnc(Nc3ccc(O)c(Br)c3)c2cc1OC
inactive: parasite load remaining [8] 33.2% | z-score [6, 14] -0.521
-0.0359: z-score [6, 15]
0.931: fold change [5, 11]
98.7%: viability [8]
active: AC50 [1] 16.6 µM | AC50 [2] 14.8 µM | AC50 [3] 13.2 µM | fold change [5, 10] 0.645
5290: cell count [5, 13]
3410: cell count [5, 12]

COc1ccc(CNc2nc(N(CCO)CCO)nc3c2ncn3C(C)C)cc1
84%: viability [8]
inactive: parasite load remaining [8] 40.6%
active: AC50 [1] 7.42 µM | AC50 [2] 10.5 µM | AC50 [3] 5.25 µM | IC50 [4] 11.8 µM

O=C(Nc1ccnc(NC(=O)C2CC2)c1)c1c(Cl)cccc1Cl
active: AC50 [1] 9.34 µM | AC50 [3] 2.63 µM | IC50 [4] 7.42 µM

CNC(=O)c1cc(Oc2ccc3nc(N[C@@H]4CCCC[C@H]4O)sc3c2)ccn1
inactive: outcome [1] | outcome [4]

CC#C[C@@H](CC(=O)O)c1ccc(OCc2cccc(-c3ccc(C(F)(F)F)cc3)c2)cc1
inactive: outcome [1] | outcome [3] | outcome [4]

Cc1cccc(-c2nn3c(c2-c2ccnc4ccc(C(N)=O)cc24)CCC3)n1
6630: cell count [9]
9100: cell count [5, 13]
1.55: SSMD [9]
8480: cell count [5, 12]
active: viability [7, 26] 99.7%
0.899: fold change [5, 11]
inactive: outcome [1] | outcome [3] | fold change [5, 10] 0.932 | plate-normalised HSF1 focus index [9] 1.08 | z-score [6, 14] -0.309 | viability [7, 16] 110% | viability [7, 17] 130% | viability [7, 18] 102% | viability [7, 19] 110% | viability [7, 20] 110% | viability [7, 21] 133% | viability [7, 22] 102% | viability [7, 23] 108% | viability [7, 24] 110% | viability [7, 25] 128% | viability [7, 27] 112% | viability [7, 28] 113% | viability [7, 29] 136% | viability [7, 30] 105% | viability [7, 31] 110% | viability [7, 32] 109% | viability [7, 33] 127% | viability [7, 34] 110% | viability [7, 35] 116% | viability [7, 36] 114% | viability [7, 37] 137% | viability [7, 38] 113% | viability [7, 39] 114% | viability [7, 40] 111% | viability [7, 41] 135% | viability [7, 42] 112% | viability [7, 43] 118% | viability [7, 44] 131% | viability [7, 45] 157% | viability [7, 46] 127% | viability [7, 47] 125%
1.2: z-score [6, 15]

CCn1c(N)c(C(=O)NC)c(=O)c2ccc(C#CC(C)(O)COC)nc21 (stereo not given)
inactive: outcome [3] | outcome [4]
active: AC50 [1] 20.9 µM

Cc1noc2c1-c1ccccc1C(c1ccc(Cl)cc1)=N[C@H]2CC(N)=O
inactive: outcome [1] | outcome [4]

C[C@@H](O)[C@@H](C)Oc1nc(Nc2ccc(S(=N)(=O)C3CC3)cc2)ncc1C(F)(F)F (stereo not given in full)
active: AC50 [1] 20.9 µM
inactive: outcome [4]

CSc1ccc(C(=O)/C=C/c2cc(C)c(OC(C)(C)C(=O)O)c(C)c2)cc1
inactive: outcome [1] | outcome [4]

C[C@@H]1CC(=O)Nc2cccc(-c3ccc4c(c3)c(-c3cnn(C)c3)nn4C)c2N1
inactive: outcome [1] | outcome [4]

Cc1onc(-c2ccc(F)cc2)c1COc1ccc(C(=O)N2CCS(=O)(=O)CC2)cn1
inactive: outcome [1] | outcome [3] | outcome [4]

COc1cc(C(N)=O)ccc1NC(=O)[C@@H]1N[C@@H](CC(C)(C)C)[C@@]2(C(=O)Nc3cc(Cl)ccc32)[C@H]1c1cccc(Cl)c1F
active: AC50 [1] 23.5 µM | AC50 [3] 23.5 µM | IC50 [4] 16.6 µM

CC(=O)C1CCC2C3CCC4=CC(=O)CCC4(C)C3CCC12C (stereo not given)
inactive: outcome [1] | outcome [3] | outcome [4]
